Marburg entry inh = qHTS for inhibitors of binding or entry into cells for Marburg Virus | Marburg virus pseudotyped entry inhibition, cell reporter | Potency, µM (series often up to 37.8 µM), for inactives: at the top dose activity change, negative = inhibition, usual class: inhibitors | 1.8% of 300,000 active | AID 540276, 2011; calls by dose curve; tested in HEK293 cells; also: potency is read from the fitted curve at half-maximal effect
Lassa entry inh = qHTS for Inhibitors of binding or entry into cells for Lassa Virus; Lassa virus pseudotype entry inhibition, cell reporter; Potency, µM (series often up to 37.9 µM), for the others: top-dose activity change, negative = inhibition, hits mostly inhibitors; 1.2% of 300,000 active; AID 540256, 2011; calls by dose curve; tested in HEK293 cells; also: potency is read from the fitted curve at half-maximal effect; nearly all actives have a fitted effect of over 50% in size
FMDV inh = High Throughput Screening for Foot and Mouth Disease Virus Antivirals. FMDV antiviral cell-based qHTS. Potency, µM (highest dose often 57.9 µM), for the others: at the top dose activity change, negative = inhibition, usual class: inhibitors. 1.2% of 410,000 active. AID 1159524, 2015; calls by dose curve; tested in HEK293T cells; also: read-out not given here; potency is read from the fitted curve at half-maximal effect; nearly all actives have a fitted effect of over 45% in size
HCV inhibitor = qHTS Assay for Inhibitors of Hepatitis C Virus (HCV); Huh7.5.1 HCVcc-Cre infection, luciferase reporter, 44 h; Potency, µM (highest dose often 41.8 µM), inactives show at the top dose activity change, negative = inhibition, usual class: inhibitors; 3.4% of 340,000 active; active = well fitted inhibition curve with a large enough effect; inconclusive = small, poorly fitted or top-dose-only effect, or another doubt; inactive = no such curve, though single readings can be large or run the other way; also: potency is read from the fitted curve at half-maximal effect
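Infectious HCVcc-Cre (~0.5 moi) was added to cells just after compound, with cells seeded 4 h earlier at 1,000 per well. Luciferase activity after 44 h culture reported infection; substrate was incubated 15 min at room temperature before reading.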
HCMV antiviral = qHTS Assay for inhibitors of the human cytomegalovirus (HCMV). HFF cells, HCMV-luciferase reporter, 72 h; hits give low values. activity change, negative = inhibition, % at 57.5 µM. 4.5% of 410,000 active; in the data active = activity change below about -60%; inconclusive = no clear call, values can overlap the other calls; inactive = above about -39%
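Inhibition of viral replication was scored as loss of reporter luminescence in HFFs infected with HCMV-luciferase (MOI 1 PFU/cell) for 72 h; compounds tested at 2 doses, normalized to buffer and Salinomycin controls.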
Numbers without * were called inactive; [ ] = dose if it differs, or a comment. Most compounds without a hit are left out; they make up all but 7.9% or so of the library. % is scaled to controls: 0 for no effect and ±100 for the full control effect.

`CCN(CC)CCSc1nnc2c3cc(F)ccc3n(Cc3ccccc3)c2n1` gave Marburg entry inh -1%[46.1 µM], Lassa entry inh inconclusive, FMDV inh -3%, HCV inhibitor inconclusive and HCMV antiviral -22.
CC(=O)N1CCN(c2ccc(NCc3cccc(C)c3)cc2)CC1 was read as FMDV inh inconclusive and HCMV antiviral -77*.
Screening COc1ccc(C(=O)/C(C#N)=N/Nc2ccc([N+](=O)[O-])cc2)cc1 returned FMDV inh inconclusive, HCV inhibitor 1.6µM* and HCMV antiviral -114*.
For COc1cc2c(cc1OC)[C@@H]1O[C@](CCCCN3C(=O)c4ccccc4C3=O)(C2)Oc2c1c(=O)oc1ccccc21 the results were Marburg entry inh 3%[14.2 µM].
Cc1ccc(-c2cn3c(n2)sc2cc(C(=O)NC4CCCCCC4)ccc23)cc1 was read as Lassa entry inh -23%[46.1 µM] and FMDV inh 4%.
CNCCC1Sc2ccccc2Oc2ccccc21 (stereo not drawn) was read as Marburg entry inh inconclusive, Lassa entry inh inconclusive, FMDV inh 6%, HCV inhibitor 12% and HCMV antiviral -29.
`Cc1ccc2oc(-c3ccc(C)c(NC(=O)C(C)(C)Oc4ccc(Cl)cc4)c3)nc2c1` gave Marburg entry inh inconclusive, Lassa entry inh 28%[46.1 µM], FMDV inh 25% and HCMV antiviral 87.
Screening COc1ccc(C2c3cc(OC)c(OC)cc3CC(=O)N2c2ccc(C)cc2)cc1 (stereo not drawn) returned Marburg entry inh -22%[46.1 µM], Lassa entry inh inconclusive, FMDV inh -30% and HCMV antiviral 22.
Screening COc1cc2c(c(OC)c1OC)-c1ccc(N(C)CC(OC)OC)c(=O)cc1[C@@H](NC(C)=O)CC2 returned Marburg entry inh 1µM*, Lassa entry inh inconclusive, FMDV inh -1%, HCV inhibitor 22% and HCMV antiviral -87*.
Screening CCC(=O)N1CCc2cc(Br)cc(S(=O)(=O)NCCN3CCCCC3CC)c21 (stereo not drawn) returned Marburg entry inh inconclusive, Lassa entry inh 15%, FMDV inh 39%, HCV inhibitor 2.5µM* and HCMV antiviral 22.
Screening COc1ccc(-c2noc3c2-c2nc(-c4ccc(C)cc4)sc2CC3)cc1 returned FMDV inh -24%, HCV inhibitor 16% and HCMV antiviral inconclusive.
COc1ccccc1/C=C/CN1CCC(n2nccc2NC(=O)CCc2ccccc2)CC1 was read as FMDV inh inconclusive, HCV inhibitor 3.5µM* and HCMV antiviral inconclusive.
For N[C@@H](Cc1ccccc1)c1nnc(SCc2ccccc2Cl)o1 the results were Marburg entry inh -16%, Lassa entry inh 19%, FMDV inh 1%, HCV inhibitor -3% and HCMV antiviral -70*.
`Cc1ccc(OCC(=O)Nc2ccc(OCc3cc(=O)n4cccc(C)c4n3)cc2)cc1C` gave Lassa entry inh 5%[46.1 µM], FMDV inh -17% and HCMV antiviral -13.
`CCOC(=O)c1ccc(N2C(=O)c3n[nH]c(-c4ccco4)c3C2c2ccccc2OC)cc1` (stereo not drawn) gave Marburg entry inh inconclusive, Lassa entry inh inconclusive, FMDV inh 22µM* and HCMV antiviral -101*.
Screening Fc1ccc(C[n+]2c(-c3ccccc3)cc(-c3ccccc3)cc2-c2ccccc2)cc1 returned FMDV inh 0%, HCV inhibitor 10µM* and HCMV antiviral -84*.
`COc1cccc(NC(=O)c2ccc(NCCCN3CCC(C)CC3)c([N+](=O)[O-])c2)c1` gave Marburg entry inh 4µM*, Lassa entry inh -15%[46.1 µM], FMDV inh -3%, HCV inhibitor inconclusive and HCMV antiviral -24.
`CCN(Cc1ccccc1)S(=O)(=O)c1ccc(C(=O)N(CCCN(C)C)c2nc3c(F)cccc3s2)cc1` gave Marburg entry inh 8.9µM*, Lassa entry inh inconclusive, FMDV inh 3%, HCV inhibitor -20% and HCMV antiviral -2.
`COc1ccc(C(=O)Nc2nc3ccccc3s2)cc1` gave FMDV inh -71%, HCV inhibitor inconclusive and HCMV antiviral -39.
For O/N=C/c1ccccc1OCc1ccc(Cl)cc1 the results were Marburg entry inh -13%, Lassa entry inh inconclusive, FMDV inh 20%, HCV inhibitor inconclusive and HCMV antiviral 27.
For CCOCCCNC(=O)CN1C(=O)COc2ccc(S(=O)(=O)N3CCOCC3)cc21 the results were Marburg entry inh 9%[46.1 µM], Lassa entry inh 6%[46.1 µM], FMDV inh -3%, HCV inhibitor 14% and HCMV antiviral inconclusive.
CCc1ccc(NC(=O)CSc2cn(CC(=O)N3CCOCC3)c3ccccc23)cc1 was read as Lassa entry inh -1%[46.1 µM], FMDV inh 13% and HCMV antiviral inconclusive.
For Cc1cc(N/N=C/c2ccc(O)cc2)c2cccc(C)c2n1 the results were FMDV inh -11%, HCV inhibitor inconclusive and HCMV antiviral inconclusive.
For COc1cccc(C(C(=O)NC2CCCC2)N(CCC(C)C)C(=O)CCC(=O)Nc2cc(C)on2)c1 (stereo not drawn) the results were Marburg entry inh inconclusive, Lassa entry inh inconclusive, FMDV inh -17%, HCV inhibitor -5% and HCMV antiviral -66*.
Screening O=C(CSc1nnc(-c2ccco2)c(-c2ccco2)n1)Nc1ccccc1 returned Marburg entry inh -3%, Lassa entry inh -11%, FMDV inh -10%, HCV inhibitor inconclusive and HCMV antiviral 60.
`CC(=O)N1c2ccc(C)cc2C(c2ccccc2)CC1C` (stereo not drawn) gave Marburg entry inh 6.3µM*, Lassa entry inh inconclusive, FMDV inh -7%, HCV inhibitor 2% and HCMV antiviral 197.
For CC(CCc1ccccc1)NC(=O)COC(=O)c1ccc(NC(N)=O)cc1 (stereo not drawn) the results were FMDV inh -23%, HCV inhibitor -13% and HCMV antiviral -71*.
Screening C=CCn1c(C)cc(C(=O)CSc2nnc(-c3cccc(S(=O)(=O)N(CC)CC)c3)o2)c1C returned Marburg entry inh -22%[46.1 µM], Lassa entry inh inconclusive, FMDV inh -16%, HCV inhibitor 8.9µM* and HCMV antiviral -13.
For Cc1cc(OC(F)F)ccc1NC(=O)Nc1ccc([N+](=O)[O-])cc1 the results were Marburg entry inh inconclusive, Lassa entry inh inconclusive, FMDV inh -15%, HCV inhibitor inconclusive and HCMV antiviral -79*.
For Nc1nc2c(c(=O)[nH]1)C(c1ccccc1)C1=C(N2)c2ccccc2C1=O (stereo not drawn) the results were FMDV inh 4%, HCV inhibitor 2% and HCMV antiviral -10.
For CCN(CC)c1ccc(/C=N/N(c2ccccc2)c2ccccc2)c(O)c1 the results were Marburg entry inh inconclusive, Lassa entry inh inconclusive, FMDV inh inconclusive, HCV inhibitor -3% and HCMV antiviral -20.
